Read-out in test [1]: Thrombomodulin, THBD (gene 7056)
Briefly: BSK_CASM3C_Thrombomodulin: BioMAP Diversity Plus: CASM3C Assay for Thrombomodulin Biomarker Activity (AID 2283051).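 Further: thrombomodulin protein level measured by ELISA 24 h after dosing.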 As to conditions: primary human coronary artery smooth muscle cells; actives raise or lower the signal.

Read-out in test [2]: Tissue Factor, F3 (gene 2152)
Briefly: BSK_CASM3C_TissueFactor: BioMAP Diversity Plus: CASM3C Assay for Tissue Factor Biomarker Activity (AID 2283052).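 Further: cell surface tissue factor protein level read by ELISA.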 As to conditions: primary human coronary artery smooth muscle cells; actives raise or lower the signal.

Read-out in test [3]: Interferon-gamma inducible Protein 10 (IP10), CXCL10 (gene 3627)
Nature of the test: BSK_hDFCGF_IP10: BioMAP Diversity Plus: hDFCGF Assay for Interferon-gamma inducible Protein 10 (IP10) Biomarker Activity (AID 2283053). As to conditions: primary human foreskin fibroblasts; actives raise or lower the signal. The method, boiled down: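 Primary foreskin fibroblasts, human; 24 h compound exposure; IP-10 by ELISA; bidirectional fit vs DMSO.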

Read-out in test [4]: Urokinase-type plasminogen activator receptor (uPAR), PLAUR (gene 5329)
Nature of the test: BSK_CASM3C_uPAR: BioMAP Diversity Plus: CASM3C Assay for Urokinase-type plasminogen activator receptor (uPAR) Biomarker Activity (AID 2283054).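 Further: cell-surface uPAR protein level quantified by ELISA.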 As to conditions: primary human coronary artery smooth muscle cells; actives raise or lower the signal.

Read-out in test [5]: Vascular cell adhesion molecule 1 (VCAM1), VCAM1 (gene 7412)
Briefly: BSK_CASM3C_VCAM1: BioMAP Diversity Plus: CASM3C Assay for Vascular cell adhesion molecule 1 (VCAM1) Biomarker Activity (AID 2283055).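 Further: VCAM-1 protein level quantified by ELISA on the cells.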 As to conditions: primary human coronary artery smooth muscle cells; actives raise or lower the signal.

Read-out in test [6]: Collagen III, COL3A1 (gene 1281)
Briefly: BSK_hDFCGF_CollagenIII: BioMAP Diversity Plus: hDFCGF Assay for Collagen III Biomarker Activity (AID 2283056). As to conditions: primary human foreskin fibroblasts; actives raise or lower the signal. The method, boiled down:
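ELISA read-out of collagen III from human skin fibroblast cultures sampled 24 h post-dosing. Values were derived by bidirectional fitting relative to the DMSO vehicle control.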

Read-out in test [7]: Epidermal growth factor receptor (EGFR), EGFR (gene 1956)
Briefly: BSK_hDFCGF_EGFR: BioMAP Diversity Plus: hDFCGF Assay for Epidermal growth factor receptor (EGFR) Biomarker Activity (AID 2283057). As to conditions: primary human foreskin fibroblasts; actives raise or lower the signal. The method, boiled down: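 hDFCGF system, primary human foreskin fibroblasts; compound 24 h; EGFR measured by ELISA; DMSO = negative control/baseline; bidirectional fitting.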

Read-out in test [8]: Interleukin-8 (IL8), CXCL8 (gene 3576)
Briefly: BSK_hDFCGF_IL8: BioMAP Diversity Plus: hDFCGF Assay for Interleukin-8 (IL8) Biomarker Activity (AID 2283058). As to conditions: primary human foreskin fibroblasts; actives raise or lower the signal. The method, boiled down:
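Cells used are human skin primary fibroblasts. Chemical is added, cultures run 24 h, then IL-8 is quantified by ELISA, and gain or loss versus DMSO control is fitted in both directions.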

Test [9] is described as follows: BSK_hDFCGF_Proliferation: Cell Proliferation Assessment in the BioMAP Diversity Plus: hDFCGF Assay (AID 2283059).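 Further: curves fitted for both rise and fall of signal versus DMSO baseline.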 As to conditions: primary human foreskin fibroblasts. The method in brief:
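Sub-confluent human foreskin fibroblast cultures receive test chemical […]. Relative cell number is quantified by sulforhodamine B staining (0.1%, after 10% TCA fixation) at 560 nm, with bidirectional fitting referenced to DMSO.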

Read-out in test [10]: Macrophage colony-stimulating factor (MCSF), CSF1 (gene 1435)
Nature of the test: BSK_hDFCGF_MCSF: BioMAP Diversity Plus: hDFCGF Assay for Macrophage colony-stimulating factor (MCSF) Biomarker Activity (AID 2283060). As to conditions: primary human foreskin fibroblasts; actives raise or lower the signal. The method in brief: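 Primary human foreskin fibroblasts dosed with chemical; 24 h later, M-CSF quantified by ELISA; curves fitted in both directions vs DMSO negative control.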

A short description of test [11]: BSK_hDFCGF_SRB: Viability Assessment in the BioMAP Diversity Plus: hDFCGF Assay (AID 2283061).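 Further: cells exposed to compound for 24 h before the read.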 As to conditions: primary human foreskin fibroblasts. The method, boiled down: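 Readout is SRB absorbance at 560 nm, reflecting total protein in parallel cultures of human foreskin fibroblasts harvested 24 h after chemical dosing. Activity was fitted bidirectionally relative to DMSO.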

Read-out in test [12]: TIMP metallopeptidase inhibitor 1 (TIMP1), TIMP1 (gene 7076)
Nature of the test: BSK_hDFCGF_TIMP1: BioMAP Diversity Plus: hDFCGF Assay for TIMP metallopeptidase inhibitor 1 (TIMP1) Biomarker Activity (AID 2283062). As to conditions: primary human foreskin fibroblasts; actives raise or lower the signal. The method in brief: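 Human skin fibroblasts (primary), hDFCGF system; compound exposure 24 h; TIMP-1 by ELISA; bidirectional fit vs DMSO negative control; overt cytotoxicity by SRB in parallel wells.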

Read-out in test [13]: Monokine induced gamma interferon (MIG), CXCL9 (gene 4283)
Briefly: BSK_hDFCGF_MIG: BioMAP Diversity Plus: hDFCGF Assay for Monokine induced gamma interferon (MIG) Biomarker Activity (AID 2283063). As to conditions: primary human foreskin fibroblasts; actives raise or lower the signal. The method, boiled down:
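Chemicals were added to primary human foreskin fibroblast cultures, which were sampled 24 h later. MIG levels were then quantified by ELISA and responses fitted in both directions relative to DMSO.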

Read-out in test [14]: Matrix Metallopeptidase 1 (MMP1), MMP1 (gene 4312)
Briefly: BSK_hDFCGF_MMP1: BioMAP Diversity Plus: hDFCGF Assay for Matrix Metallopeptidase 1 (MMP1) Biomarker Activity (AID 2283064). As to conditions: primary human foreskin fibroblasts; actives raise or lower the signal. The method in brief:
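Primary human foreskin fibroblasts in the hDFCGF system were dosed with test chemical, and MMP1 was measured by ELISA 24 h later. Values come from bidirectional curve fitting against the DMSO baseline.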

Read-out in test [15]: Vascular cell adhesion molecule 1 (VCAM1), VCAM1 (gene 7412)
Briefly: BSK_hDFCGF_VCAM1: BioMAP Diversity Plus: hDFCGF Assay for Vascular cell adhesion molecule 1 (VCAM1) Biomarker Activity (AID 2283065). As to conditions: primary human foreskin fibroblasts; actives raise or lower the signal. The method, boiled down:
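Human foreskin fibroblast primary cells, chemical exposure 24 h; VCAM-1 by ELISA; bidirectional fit, DMSO = negative control/baseline.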

Read-out in test [16]: Plasminogen activator inhibitor-1 (PAI1), SERPINE1 (gene 5054)
Nature of the test: BSK_hDFCGF_PAI1: BioMAP Diversity Plus: hDFCGF Assay for Plasminogen activator inhibitor-1 (PAI1) Biomarker Activity (AID 2283066). As to conditions: primary human foreskin fibroblasts; actives raise or lower the signal. The method, boiled down: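 Primary dermal fibroblasts (human foreskin), hDFCGF system; compound 24 h; PAI-1 by ELISA; bidirectional fit vs DMSO control.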

Read-out in test [17]: Intercellular Adhesion Molecule 1 (ICAM1), ICAM1 (gene 3383)
Nature of the test: BSK_KF3CT_ICAM1: BioMAP Diversity Plus: KF3CT Assay for Intercellular Adhesion Molecule 1 (ICAM1) Biomarker Activity (AID 2283067). As to conditions: primary human keratinocytes with fibroblasts; actives raise or lower the signal. The method in brief:
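ICAM-1 levels are measured by ELISA 24 h after dosing a primary human co-culture of keratinocytes and foreskin fibroblasts. Activity in either direction is fitted relative to DMSO vehicle.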

Read-out in test [18]: Interferon-gamma inducible Protein 10 (IP10), CXCL10 (gene 3627)
Nature of the test: BSK_KF3CT_IP10: BioMAP Diversity Plus: KF3CT Assay for Interferon-gamma inducible Protein 10 (IP10) Biomarker Activity (AID 2283068). As to conditions: primary human keratinocytes with fibroblasts; actives raise or lower the signal. The method in brief: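 ELISA read-out of IP-10 after 24 h chemical dosing of human skin primary co-culture (keratinocytes, foreskin fibroblasts). Gain or loss of signal relative to DMSO, bidirectional curve fit.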

Read-out in test [19]: Interleukin-1 alpha (IL1a), IL1A (gene 3552)
Briefly: BSK_KF3CT_IL1a: BioMAP Diversity Plus: KF3CT Assay for Interleukin-1 alpha (IL1a) Biomarker Activity (AID 2283070). As to conditions: primary human keratinocytes with fibroblasts; actives raise or lower the signal. The method in brief: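 Human keratinocyte plus foreskin fibroblast primary co-culture, sampled 24 h after chemical dosing. IL-1a measured by ELISA; responses fitted bidirectionally against DMSO baseline (negative control), so gain or loss of signal both count.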

A short description of test [20]: BSK_KF3CT_SRB: Viability Assessment in the BioMAP Diversity Plus: KF3CT Assay (AID 2283069).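 Further: total protein by sulforhodamine B staining as a cytotoxicity measure; read 24 h after compound addition.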 As to conditions: primary human keratinocytes with fibroblasts. The method in brief:
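Human primary keratinocyte plus foreskin fibroblast co-culture exposed to chemicals for 24 h. Total protein measured by 0.1% sulforhodamine B staining after 10% TCA fixation, read at 560 nm; bidirectional fitting versus DMSO baseline.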

Each structure is given as a SMILES string. A structure can be active in one record and inactive in another. The source made the active and inactive calls. How the source made its calls: active means hit-call score of the fitted dose curve at least 0.9, where 1 is the maximum; inactive means score below 0.9.

For `Cc1ccc2n[nH]nc2c1`, the outcome in test [1], in test [2], in [3], in [4], in test [5] and in [6] was inactive. Also, the outcome in test [7], in test [8], in test [9], in [10], in [11] and in test [12] was inactive. Besides, the result in test [13], in test [14], in test [15], in test [16], in test [17] and in test [18] was inactive. For the same compound, the outcome in test [19] was inactive.

A word on the AC50: it is the concentration giving half of the maximal activity seen. As for `CC[Si](OC(C)=O)(OC(C)=O)OC(C)=O`, the outcome in [1], in test [2], in test [3], in test [4], in test [5] and in test [6] was inactive. Also, the result in test [7], in test [8], in test [9], in test [10], in test [11] and in test [12] was inactive. Also, the outcome in [13], in test [15], in test [16], in [17], in test [18] and in test [19] was inactive. Besides, the AC50 in test [6] is 5.47 µM (active); in test [9], 16.1 µM (active).

Regarding `O=C=NC1CCC(CC2CCC(N=C=O)CC2)CC1` (stereo unspecified), the outcome in [1], in test [2], in test [3], in test [4], in [5] and in test [6] was inactive. The result in test [7], in [8], in test [11], in test [12], in [13] and in test [14] was inactive. For the same compound, the result in test [15], in test [17], in test [18] and in test [19] was inactive. Besides, the values for the AC50 in test [9], in test [10] and in test [16] were 28.5 µM (active), 4.84 µM (active) and 25.6 µM (active), respectively.

For `CC(C)Oc1ccccc1O`, the outcome in test [1], in test [2], in test [3], in test [4], in test [5] and in [6] was inactive. In addition, the result in test [7], in [8], in test [10], in [11], in [12] and in test [13] was inactive. Moreover, the result in [14], in test [15], in [16], in test [17], in [18] and in test [20] was inactive. In addition, the outcome in [19] was inactive. Moreover, the AC50 in test [9] was 20 µM (active).

With `CN(CCOc1ccc(CC2SC(=O)NC2=O)cc1)c1ccccn1` (stereo unspecified), the result in test [1], in test [4], in [5], in test [6], in test [7] and in test [8] was inactive. Further, the result in [11], in test [12], in [13], in [15], in test [16] and in [17] was inactive. For the same compound, the outcome in test [18] and in test [20] was inactive. The AC50 is 5.59 µM (active) in [2]; 0.0536 µM (active) in test [3]; 13.3 µM (active) in [9]; 0.0484 µM (active) in [10]; 0.582 µM (active) in test [19].

As for `O=C(O)c1cn(-c2ccc(F)cc2)c2cc(N3CCNCC3)c(F)cc2c1=O`, the outcome in test [1], in test [2], in test [3], in test [4], in [5] and in [6] was inactive. In addition, the outcome in test [7], in [8], in test [9], in test [10], in test [11] and in [12] was inactive. Further, the result in [13], in test [15], in [16], in test [17], in [18] and in test [20] was inactive. Besides, the result in [19] was inactive.

Source of the values: PubChem BioAssay (EPA / NIEHS).
